# Measurements from the supplement of paper PMC10037445.
# Whole data set: some 2,900 compounds, median “NF-kB SEAP reporter activity, fold change vs agonist alone” near 0.99, cut for the highest 2% near 2.6. Many of the other results were omitted from the sample, so the highest values are more common in it than they were.
# Key:
# RAW-Dual [1] = assay: NF-kB SEAP reporter activity, fold change vs agonist alone; higher = enhanced NF-kB activity
# Summary of the method: (§1)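 Library stock was pin-tooled at 50 nL into 384-well plates of RAW-Dual macrophages (50,000 cells/well, DMEM), followed 1 h later by a PRR agonist, and the cells were kept at 37 °C, 5% CO2. Supernatant collected after 20 hours was read for IRF by QuantiLuc luminescence and for NF-κB by QuantiBlue absorbance at 620 nm. Reporter activity is fold change over agonist-alone wells, and a well counted as cytotoxic when its IncuCyte confluency was below 70% of agonist controls in both mask sets.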
# RAW-Dual [2] = assay: NF-kB SEAP reporter activity, fold change vs agonist alone; cytotoxicity flag (confluency mask): not cytotoxic; higher = enhanced NF-kB activity
# Summary of the method: as §1
# RAW-Dual [3] = assay: NF-kB SEAP reporter activity, fold change vs agonist alone; cytotoxicity flag (confluency mask): cytotoxic (confluency <70% of control); higher = enhanced NF-kB activity
# Summary of the method: as §1
# [4] = library stock concentration (final ~1000-fold dilution): 10 mM, cytotoxicity flag (confluency mask): not cytotoxic, agonist: Imiquimod (TLR7) […]
# [5] = library stock concentration (final ~1000-fold dilution): 10 mM, cytotoxicity flag (confluency mask): not cytotoxic, agonist: MPLA (TLR4) […]
# [6] = agonist: ODN 1826 (TLR9) 0.5 ug/mL
# [7] = agonist: Pam2CSK4 (TLR2/6) 0.1 ug/mL
# [8] = agonist: Pam3CSK4 (TLR2/1) 0.1 ug/mL
# [9] = library stock concentration (final ~1000-fold dilution): 10 mM, cytotoxicity flag (confluency mask): cytotoxic (confluency <70% of control), agonist: MPLA (TLR4) […]
# [10] = library stock concentration (final ~1000-fold dilution): 10 mM, cytotoxicity flag (confluency mask): cytotoxic (confluency <70% of control), agonist: Imiquimod (TLR7) […]
compound,measurement,setting,value
CC(C)(Cc1ccc2ccccc2c1)NCC(O)COc1cccc(Cl)c1C#N (configuration not stated),NF-kB SEAP reporter activity,RAW-Dual [1]; [4],0.896
same,NF-kB SEAP reporter activity,RAW-Dual [1]; [5],0.972
CC(C)(Cc1ccc2ccccc2c1)NCC(O)COc1cccc(Cl)c1C#N (configuration not stated) (library stock concentration (final ~1000-fold dilution): 10 mM),NF-kB SEAP reporter activity,RAW-Dual [2]; agonist: LPS (TLR4) 0.1 ug/mL,0.273
same,NF-kB SEAP reporter activity,RAW-Dual [2]; [6],0.962
same,NF-kB SEAP reporter activity,RAW-Dual [2]; [7],0.164
same,NF-kB SEAP reporter activity,RAW-Dual [2]; [8],1.03
CCCCCCCCCC(=O)NC(Cc1c[nH]c2ccccc12)C(=O)NC(CC(N)=O)C(=O)NC(CC(=O)O)C(=O)NC1C(=O)NCC(=O)NC(CCCN)C(=O)NC(CC(=O)O)C(=O)NC(C)C(=O)NC(CC(=O)O)C(=O)NCC(=O)NC(CO)C(=O)NC(C(C)CC(=O)O)C(=O)NC(CC(=O)c2ccccc2N)C(=O)OC1C (configuration not stated),NF-kB SEAP reporter activity,RAW-Dual [1]; [4],0.826
same,NF-kB SEAP reporter activity,RAW-Dual [1]; [5],0.855
CCCCCCCCCC(=O)NC(Cc1c[nH]c2ccccc12)C(=O)NC(CC(N)=O)C(=O)NC(CC(=O)O)C(=O)NC1C(=O)NCC(=O)NC(CCCN)C(=O)NC(CC(=O)O)C(=O)NC(C)C(=O)NC(CC(=O)O)C(=O)NCC(=O)NC(CO)C(=O)NC(C(C)CC(=O)O)C(=O)NC(CC(=O)c2ccccc2N)C(=O)OC1C (configuration not stated) (library stock concentration (final ~1000-fold dilution): 10 mM),NF-kB SEAP reporter activity,RAW-Dual [2]; agonist: LPS (TLR4) 0.1 ug/mL,1.33
same,NF-kB SEAP reporter activity,RAW-Dual [2]; [6],1.01
same,NF-kB SEAP reporter activity,RAW-Dual [2]; [7],1.05
same,NF-kB SEAP reporter activity,RAW-Dual [2]; [8],1.19
CC(=O)OC(CC=C(C)C)C1=CC(=O)c2c(O)ccc(O)c2C1=O (configuration not stated) (library stock concentration (final ~1000-fold dilution): 2 mM),NF-kB SEAP reporter activity,RAW-Dual [2]; agonist: LPS (TLR4) 0.1 ug/mL,0.479
same,NF-kB SEAP reporter activity,RAW-Dual [2]; [6],0.647
same,NF-kB SEAP reporter activity,RAW-Dual [2]; [7],0.257
same,NF-kB SEAP reporter activity,RAW-Dual [2]; [8],0.408
CC(=O)OC(CC=C(C)C)C1=CC(=O)c2c(O)ccc(O)c2C1=O (configuration not stated),NF-kB SEAP reporter activity,"RAW-Dual [1]; library stock concentration (final ~1000-fold dilution): 2 mM, cytotoxicity flag (confluency mask): not cytotoxic, agonist: Imiquimod (TLR7) […]",0.978
same,NF-kB SEAP reporter activity,"RAW-Dual [1]; library stock concentration (final ~1000-fold dilution): 2 mM, cytotoxicity flag (confluency mask): not cytotoxic, agonist: MPLA (TLR4) […]",0.978
O=c1cc(-c2ccccc2)oc2c1ccc1ccccc12 (library stock concentration (final ~1000-fold dilution): 10 mM),NF-kB SEAP reporter activity,RAW-Dual [2]; agonist: LPS (TLR4) 0.1 ug/mL,0.691
same,NF-kB SEAP reporter activity,RAW-Dual [2]; [6],0.933
same,NF-kB SEAP reporter activity,RAW-Dual [2]; [7],0.846
same,NF-kB SEAP reporter activity,RAW-Dual [2]; [8],0.982
O=c1cc(-c2ccccc2)oc2c1ccc1ccccc12,NF-kB SEAP reporter activity,RAW-Dual [1]; [5],1.2
C#CCNC1CCc2ccccc21 (configuration not stated),NF-kB SEAP reporter activity,RAW-Dual [1]; [4],0.916
same,NF-kB SEAP reporter activity,RAW-Dual [1]; [5],1.14
C#CCNC1CCc2ccccc21 (configuration not stated) (library stock concentration (final ~1000-fold dilution): 10 mM),NF-kB SEAP reporter activity,RAW-Dual [2]; agonist: LPS (TLR4) 0.1 ug/mL,1.06
same,NF-kB SEAP reporter activity,RAW-Dual [2]; [6],0.931
same,NF-kB SEAP reporter activity,RAW-Dual [2]; [7],1.04
same,NF-kB SEAP reporter activity,RAW-Dual [2]; [8],1.08
O=C1Nc2ccc(Cl)cc2C(C#CC2CC2)(C(F)(F)F)O1 (configuration not stated) (library stock concentration (final ~1000-fold dilution): 10 mM),NF-kB SEAP reporter activity,RAW-Dual [3]; agonist: LPS (TLR4) 0.1 ug/mL,0.632
same,NF-kB SEAP reporter activity,RAW-Dual [3]; [6],0.547
same,NF-kB SEAP reporter activity,RAW-Dual [3]; [7],0.614
same,NF-kB SEAP reporter activity,RAW-Dual [3]; [8],0.542
O=C1Nc2ccc(Cl)cc2C(C#CC2CC2)(C(F)(F)F)O1 (configuration not stated),NF-kB SEAP reporter activity,RAW-Dual [1]; [9],0.748
CCCC(NC1CCc2cc(F)cc(F)c2C1)C(=O)Nc1cn(C(C)(C)CNCC(C)(C)C)cn1 (configuration not stated),NF-kB SEAP reporter activity,RAW-Dual [1]; [4],0.373
same,NF-kB SEAP reporter activity,RAW-Dual [1]; [5],0.669
CCCC(NC1CCc2cc(F)cc(F)c2C1)C(=O)Nc1cn(C(C)(C)CNCC(C)(C)C)cn1 (configuration not stated) (library stock concentration (final ~1000-fold dilution): 10 mM),NF-kB SEAP reporter activity,RAW-Dual [2]; agonist: LPS (TLR4) 0.1 ug/mL,0.636
same,NF-kB SEAP reporter activity,RAW-Dual [2]; [6],0.316
same,NF-kB SEAP reporter activity,RAW-Dual [2]; [7],0.723
same,NF-kB SEAP reporter activity,RAW-Dual [2]; [8],0.298
CC(=O)NC(CC(C)C)C(=O)NC(CC(C)C)C(=O)NC(C=O)CCCNC(=N)N (configuration not stated),NF-kB SEAP reporter activity,RAW-Dual [1]; [4],0.983
same,NF-kB SEAP reporter activity,RAW-Dual [1]; [5],1.09
CC(=O)NC(CC(C)C)C(=O)NC(CC(C)C)C(=O)NC(C=O)CCCNC(=N)N (configuration not stated) (library stock concentration (final ~1000-fold dilution): 10 mM),NF-kB SEAP reporter activity,RAW-Dual [2]; agonist: LPS (TLR4) 0.1 ug/mL,1.01
same,NF-kB SEAP reporter activity,RAW-Dual [2]; [6],1.02
same,NF-kB SEAP reporter activity,RAW-Dual [2]; [7],1.08
same,NF-kB SEAP reporter activity,RAW-Dual [2]; [8],1.15
CN1C2=C3N=c4ccccc4=C3CCN2C(=O)c2ccccc21 (library stock concentration (final ~1000-fold dilution): 10 mM),NF-kB SEAP reporter activity,RAW-Dual [2]; agonist: LPS (TLR4) 0.1 ug/mL,1.05
same,NF-kB SEAP reporter activity,RAW-Dual [2]; [6],0.339
same,NF-kB SEAP reporter activity,RAW-Dual [2]; [7],0.824
same,NF-kB SEAP reporter activity,RAW-Dual [2]; [8],1.1
CN1C2=C3N=c4ccccc4=C3CCN2C(=O)c2ccccc21,NF-kB SEAP reporter activity,RAW-Dual [1]; [4],1.62
same,NF-kB SEAP reporter activity,RAW-Dual [1]; [5],1.83
Cc1cc2c(C(N)=O)cccc2n1-c1nc2c(c(NCc3ccccc3)n1)COCC2 (library stock concentration (final ~1000-fold dilution): 10 mM),NF-kB SEAP reporter activity,RAW-Dual [3]; agonist: LPS (TLR4) 0.1 ug/mL,0.298
same,NF-kB SEAP reporter activity,RAW-Dual [3]; [6],0.325
same,NF-kB SEAP reporter activity,RAW-Dual [3]; [7],0.0795
same,NF-kB SEAP reporter activity,RAW-Dual [3]; [8],0.159
Cc1cc2c(C(N)=O)cccc2n1-c1nc2c(c(NCc3ccccc3)n1)COCC2,NF-kB SEAP reporter activity,RAW-Dual [1]; [10],0.297
same,NF-kB SEAP reporter activity,RAW-Dual [1]; [9],0.302
CC(C)=CCC[C@](C)(O)[C@H]1CC[C@]2(C)[C@@H]3CCC4C(C)(C)[C@@H](O)CC[C@]4(C)[C@H]3C[C@@H](O)[C@@]12C (some centres not stated) (library stock concentration (final ~1000-fold dilution): 10 mM),NF-kB SEAP reporter activity,RAW-Dual [2]; agonist: LPS (TLR4) 0.1 ug/mL,1.41
same,NF-kB SEAP reporter activity,RAW-Dual [2]; [6],0.693
same,NF-kB SEAP reporter activity,RAW-Dual [2]; [7],0.848
same,NF-kB SEAP reporter activity,RAW-Dual [2]; [8],0.882
CC(C)=CCC[C@](C)(O)[C@H]1CC[C@]2(C)[C@@H]3CCC4C(C)(C)[C@@H](O)CC[C@]4(C)[C@H]3C[C@@H](O)[C@@]12C (some centres not stated),NF-kB SEAP reporter activity,RAW-Dual [1]; [4],0.934
same,NF-kB SEAP reporter activity,RAW-Dual [1]; [5],1.14
O=c1cc(-c2ccc(O)cc2)oc2c(C3OCC(O)C(O)C3O)c(O)c(C3OC(CO)C(O)C(O)C3O)c(O)c12 (configuration not stated) (library stock concentration (final ~1000-fold dilution): 10 mM),NF-kB SEAP reporter activity,RAW-Dual [2]; agonist: LPS (TLR4) 0.1 ug/mL,1.45
same,NF-kB SEAP reporter activity,RAW-Dual [2]; [6],1.03
same,NF-kB SEAP reporter activity,RAW-Dual [2]; [7],1.08
same,NF-kB SEAP reporter activity,RAW-Dual [2]; [8],1.08
O=c1cc(-c2ccc(O)cc2)oc2c(C3OCC(O)C(O)C3O)c(O)c(C3OC(CO)C(O)C(O)C3O)c(O)c12 (configuration not stated),NF-kB SEAP reporter activity,RAW-Dual [1]; [4],1.02
same,NF-kB SEAP reporter activity,RAW-Dual [1]; [5],1.05
CCn1cc(-c2cccc(C(F)(F)F)c2)c2sc(C(=N)NC3CCS(=O)(=O)CC3)cc2c1=O,NF-kB SEAP reporter activity,RAW-Dual [1]; [10],1.33
same,NF-kB SEAP reporter activity,RAW-Dual [1]; [9],2.16
